# Results filed as inconclusive are left out. Activity calls are given as the source filed them. The call rests on the fitted dose curve; in most records, active means well fitted inhibition curve with a large enough effect; inconclusive means small, poorly fitted or top-dose-only effect; inactive means flat fitted curve, though single readings scatter.
# Target: Dual specificity protein kinase CLK4 (Homo sapiens) (UniProt Q9HAZ1)
# Test: Reaction Biology data for inhibitors of CLK4: Probe SAR
# Conditions: Reaction Biology CLK4 kinase assay, 10 uM ATP; series mostly up to 10 µM; activity change, negative = inhibition: at the top concentration
# Text: Alternative splicing of pre-mRNAs plays a major role in the regulation of eukaryotic gene expression. Alternative splicing is now thought to be one of the primary reasons for the complexity of higher organisms leading to an average of three protein isoforms per gene. Aberrant splicing can lead to a number of diseases and is known to play a role in rare genetic diseases such as progeria syndrome. Hutchinson-Gilford Progeria Syndrome (HGPS) is a pediatric premature aging disease caused by a spontaneous mutation in the lamin A/C (LMNA) gene due to a single point mutation in the lamin A gene effecting 1 in 4 million people. To identify both specific splicing modulators of the lamin A gene as well as general splicing modulators, a cell-based HTS assay was developed using a minigene reporter system (AIDs, 1459 & 1487). […] This AID summarizes the characterization of lead compounds in Clk4. NIH Molecular Libraries Probe Production Centers Network [MLPCN] NIH Chemical Genomics Center [NCGC] MLPCN Grant: MH084827 Assay Submitter (PI): Tom Misteli
# Compound IC50s were determined at Reaction Biology (http://www.reactionbiology.com) with ten concentration points starting at 10 uM in the assay using a 3-fold dilution series. The control compound staurosporine was also tested in the 10-dose IC50 mode with the same 3-fold serial dilution, again starting at 10 uM. All kinase reactions were performed using 10 uM ATP in the assay. 100% activity was taken from kinase reactions with DMSO alone (the vehicle used for compound stock solutions).
# Chain of Dual specificity protein kinase CLK4 (Homo sapiens) (Q9HAZ1 whole entry, looked up): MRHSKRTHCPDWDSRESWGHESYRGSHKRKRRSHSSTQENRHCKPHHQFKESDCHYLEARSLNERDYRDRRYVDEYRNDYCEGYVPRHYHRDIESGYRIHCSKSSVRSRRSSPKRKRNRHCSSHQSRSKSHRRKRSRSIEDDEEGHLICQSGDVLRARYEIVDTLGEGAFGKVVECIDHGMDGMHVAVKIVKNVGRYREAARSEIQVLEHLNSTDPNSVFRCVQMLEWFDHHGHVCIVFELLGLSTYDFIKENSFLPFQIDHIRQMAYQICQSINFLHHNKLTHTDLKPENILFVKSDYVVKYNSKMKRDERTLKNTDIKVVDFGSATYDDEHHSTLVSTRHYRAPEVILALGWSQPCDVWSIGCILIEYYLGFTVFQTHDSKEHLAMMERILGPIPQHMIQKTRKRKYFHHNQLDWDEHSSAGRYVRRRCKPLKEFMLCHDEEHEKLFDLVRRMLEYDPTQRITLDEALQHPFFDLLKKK
Compound,Potency,"activity change, negative = inhibition"
Brc1ccc(CNc2nccc(-c3ccc4c(c3)OCO4)n2)cc1Br,17.7 nM (active),
Clc1ccc(CNc2ncncc2-c2ccc3c(c2)OCO3)cc1Cl,526 nM (active),
c1cc(-c2ccc3c(c2)OCO3)nc(Nc2ccc3c(c2)OCO3)n1,74.8 nM (active),
Cc1nc(CNc2ncnc3ccc(-c4ccc5c(c4)OCO5)cc23)cs1,25 nM (active),
FC(F)(F)c1cc(Br)cc(Nc2nccc(-c3ccc4c(c3)OCO4)n2)c1,85.5 nM (active),
COc1cccc(-c2ccnc(NCc3ccc(Cl)cc3)n2)c1,6810 nM (active),
Brc1cc(Br)cc(CNc2nccc(-c3ccc4c(c3)OCO4)n2)c1,9.4 nM (active),
c1cncc(CNc2ccnc(-c3ccc4[nH]ncc4c3)n2)c1,574 nM (active),
c1nc(NCC2CCCO2)c2cc(-c3ccc4c(c3)OCO4)ccc2n1 (configuration not stated),50.1 nM (active),
Cc1nc(CN(C)c2ncnc3ccc(-c4ccc5[nH]ncc5c4)cc23)cs1,37.7 nM (active),
COc1cccc(-c2ccnc(NCc3ccc(Cl)c(Cl)c3)n2)c1,3860 nM (active),
Clc1cc(Cl)cc(CNc2ncncc2-c2ccc3c(c2)OCO3)c1,68.2 nM (active),
FC(F)(F)c1cccc(Nc2nccc(-c3ccc4c(c3)OCO4)n2)c1,41.7 nM (active),
COc1ccc(-c2ccnc(NCc3ccc(Cl)cc3)n2)cc1,319 nM (active),
c1cncc(CNc2ccnc(-c3ccc4cn[nH]c4c3)n2)c1,1290 nM (active),
Clc1ccc(CNc2nccc(-c3ccc4[nH]ncc4c3)n2)cc1Cl,30.3 nM (active),
COc1ccc(-c2ccnc(NCc3ccc(Cl)c(Cl)c3)n2)cc1,91.7 nM (active),
O=[N+]([O-])c1cc(Nc2nccc(-c3ccc4c(c3)OCO4)n2)cc(C(F)(F)F)c1,23.1 nM (active),
Cc1nc(CN(C)c2ncnc3ccc(-c4ccc5c(c4)OCO5)cc23)cs1,15.9 nM (active),
c1cncc(CNc2nccc(-c3ccc4c(c3)OCO4)n2)c1,15.9 nM (active),
Cc1c(-c2ccnc(NCc3ccc(Cl)cc3)n2)sc(=O)n1C,273 nM (active),
Clc1ccc(CNc2nccc(-c3ccc4cn[nH]c4c3)n2)cc1Cl,123 nM (active),
Clc1ccc(CNc2nccc(-c3ccc4c(c3)OCO4)n2)cc1Cl,14.4 nM (active),
c1cncc(CNc2nccc(-c3ccc4[nH]ncc4c3)n2)c1,60 nM (active),
Cc1c(-c2ccnc(NCc3cccnc3)n2)sc(=O)n1C,87.8 nM (active),
Clc1ccc(CNc2nccc(-c3ccc4c(c3)OCCO4)n2)cc1Cl,13.1 nM (active),
COc1ccc(-c2ccnc(NCc3ccc(Cl)c(Cl)c3)n2)cc1OC,,-40.9% (inactive)

# Source: PubChem BioAssay AID624034 (National Center for Advancing Translational Sciences (NCATS), 2012)
